LAP4 TOR yeast: modulators of LAP4-GFP expression in yeast, primary screen, S. cerevisiae, multiplex flow cytometry, MLPCN library; 3 h; median GFP as percent of DMSO wells; GFP response vs DMSO, % at 10 µM; 320,000 tested, 0.34% active; AID 2023, 2009;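 active = GFP response vs DMSO above a set limit, about the screen mean plus 3 SD, cut at about 150% in these data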
AGP1-GFP MLPCN: modulators of AGP1-GFP expression in yeast TOR pathway, primary screen, cell-based, multiplex flow cytometry, S. cerevisiae, MLPCN library. AID 2066, 2009. 320,000 tested, 0.02% active. GFP response vs DMSO, % at 10 µM. 3 h; GFP as percent of DMSO wells;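 active = GFP response relative to DMSO above a set limit, near screen average plus 3 SD, cut at about 150% in these data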;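 also: median GFP channel fluorescence of the gated AGP1 strain per well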
CIT2-GFP yeast: modulators of CIT2-GFP expression in yeast, primary screen, S. cerevisiae, GFP fusion, multiplex flow cytometry, MLPCN library; 320,000 tested, 0.065% active; GFP response vs DMSO, % at 10 µM; AID 2029, 2009; S. cerevisiae CIT2-GFP strain, 3 h; 100 means same as DMSO wells;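 active = GFP response relative to DMSO above a set limit, near the screen mean plus 3 SD, cut at about 150% in these data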;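 also: ratio of well median GFP fluorescence to mean of DMSO wells on the plate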
MEP2 TOR yeast: modulators of MEP2-GFP levels in yeast, primary screen, S. cerevisiae, multiplex flow cytometry, MLPCN library; S. cerevisiae MEP2-GFP strain, 3 h; 100% = DMSO control level; GFP response vs DMSO, % at 10 µM; 330,000 tested, 0.51% active; AID 2016, 2009;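 active = GFP response versus DMSO above a set limit, roughly screen mean plus 3 SD, cut at about 180% in these data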;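 also: median GFP fluorescence of the barcode-gated MEP2-GFP cells per well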
RPL19A TOR yeast: RPL19A-GFP expression modulators in yeast, primary screen, cell-based, S. cerevisiae, multiplex flow cytometry, MLPCN; S. cerevisiae RPL19A-GFP strain, 3 h; active compounds read low; percent response vs DMSO, % at 10 µM; 330,000 tested, 0.3% active;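 active = percent response vs DMSO below 50%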;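 also: median channel GFP fluorescence of the barcoded RPL19A-GFP strain; lower means less RPL19A-GFP as with rapamycin TOR inhibition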
VLA-4 inh: inhibition in human VLA-4 binding assay, primary screen, VLA-4 allosteric modulator project, MLPCN library, flow cytometry, VLA-4 expressing cells; inhibition, % (about 7 µM as worked out from the volumes in the protocol); Integrin alpha-4 (Homo sapiens), P13612; ligand binding flow cytometry; AID 2557, 2010; 330,000 tested, 0.2% active; in the data active = inhibition above about 50%
VLA-4 allo CP: retest of VLA-4 allosteric modulators, confirmation, cell-based, cherry-picked plates, U937, HUTS-21 LIBS antibody. shares compounds with VLA-4 inh. U937 cells, HUTS-21 LIBS mAb binding, flow cytometry; LDV ligand present at threefold Kd. inhibition, % at 6.7 µM. 1,300 tested, 2% active; in the data active = inhibition above about 40%
Numbers stand for hits; . = inactive; / = no result shown. Shown are actives, neighbours in structure and some others; about 1.1% of the full set was active somewhere.

SMILES	LAP4 TOR yeast	AGP1-GFP MLPCN	CIT2-GFP yeast	MEP2 TOR yeast	RPL19A TOR yeast	VLA-4 inh	VLA-4 allo CP
Cc1nonc1CN(C)C(=O)CC1C(=O)NCCN1Cc1cccc(C(F)(F)F)c1 (stereo not drawn)	.	.	.	.	.	.	/
CCc1nnc(NC(=O)CN2CCN(Cc3ccccc3Cl)CC2)s1	.	.	.	.	.	.	/
CCC(COC(=O)Nc1cccc(C)c1)NC(=O)OCC(C)C (stereo not drawn)	.	.	.	.	.	94.5	.
O=C(COc1ccccc1)Nc1ccccc1C(=O)NCc1ccco1	.	.	.	.	.	58	.
COc1cccc(N2CCN(C(=O)c3cccc(NC4=NC5CS(=O)(=O)CC5S4)c3)CC2)c1 (stereo not drawn)	.	.	.	.	.	.	.
Cc1ccc(S(=O)(=O)N2CCN(C(=O)COC(=O)c3oc4ccccc4c3C)CC2)cc1	.	.	.	.	.	.	/
COc1cc(OC)cc(-c2sc3ccc(OC)cc3c2-c2ccc(OCCN3CCCCC3)cc2)c1	/	/	/	/	/	/	.
CCOC(=O)c1c(C)[nH]c(C(=O)COC(=O)C2CC2C)c1C (stereo not drawn)	.	.	.	.	.	.	.
O=c1[nH]cccc1-c1nc2ccccc2n1Cc1cccc(F)c1	.	.	.	.	.	.	/
CCOc1ccccc1NC(=S)N1CCC(NC(=O)c2ccco2)CC1	.	.	.	.	.	.	/
COc1ccc(S(=O)(=O)N2CCOCC2)cc1NC(=O)COC(=O)C1COc2ccccc2O1 (stereo not drawn)	.	.	.	.	.	.	.
CC1CN(C(=O)COC(=O)c2cccc(S(=O)(=O)N3CCc4ccccc43)c2)CC(C)O1 (stereo not drawn)	.	.	.	.	.	.	/
Cc1[nH]c2ccccc2c1/C=N/NC(=O)c1ccccc1	.	.	.	.	.	.	.
O=C(/C=C/c1cccc([N+](=O)[O-])c1)c1ccco1	.	.	.	.	.	.	/
COc1ccc(C(=O)Nc2ccccc2C(=O)NC(Cc2ccc(O)cc2)C(=O)NNC(=O)c2ccncc2)cc1 (stereo not drawn)	.	.	.	.	.	56.1	.
CCOC(=O)c1c(C)[nH]c(C(=O)COC(=O)c2cnccn2)c1C	.	.	.	.	.	.	.
CCOc1cc(/C=C2\C(=N)N3N=C(S(C)(=O)=O)SC3=NC2=O)ccc1OCCOc1cccc(OC)c1	.	.	.	.	.	.	.
C[C@H](NCCc1ccc(O)cc1)[C@H](O)c1ccc(O)cc1	.	.	.	.	.	51.7	.
COC(=O)c1cc2c(ccn2-c2ccc(F)cc2)n1C(C)C	.	.	.	.	.	62.9	.
Cc1cccc(NC(=S)NCc2ccccc2Cl)c1C	.	.	.	.	.	.	/
O=C(c1cc(-c2ccncc2)nc2ccc(Br)cc12)N1CCN(c2ccccn2)CC1	.	.	.	.	.	.	.
CCOc1ccc(S(=O)(=O)NCC2CCCO2)c2cccnc12 (stereo not drawn)	.	.	.	.	.	.	/
Cc1ccc(C)c(N2CCN(C(=O)Cc3ccc(NC4=NC5CS(=O)(=O)CC5S4)cc3)CC2)c1 (stereo not drawn)	.	.	.	.	.	56	.
Cn1c(=O)c(C(=O)NCc2ccc(Cl)cc2)c(O)c2ccccc21	.	.	.	.	.	.	/
CCOC(=O)c1c(C)[nH]c(C(=O)COC(=O)c2ccncc2)c1C	.	.	.	.	.	.	.
SMILES	LAP4 TOR yeast	AGP1-GFP MLPCN	CIT2-GFP yeast	MEP2 TOR yeast	RPL19A TOR yeast	VLA-4 inh	VLA-4 allo CP
O=S(=O)(Nc1ncccn1)c1cc(Cl)ccc1Cl	.	.	.	.	.	.	.
COc1ccc(-c2cc(C(=O)N3CCN(c4cccc(C)c4C)CC3)c3ccccc3n2)cc1OC	.	.	.	.	.	.	.
COCCN(C(=O)CCC(=O)Nc1nccs1)C(C(=O)NCCC(C)C)c1ccc(OC)cc1 (stereo not drawn)	.	.	.	.	.	.	/
O=C(CSc1nncs1)NNC(=O)c1ccco1	.	.	.	.	.	.	/
O=C(c1ccc(Cl)c(NC2=NC3CS(=O)(=O)CC3S2)c1)N1CCN(c2ccccc2)CC1 (stereo not drawn)	.	.	.	.	.	.	.
C=CCOn1c(=O)c(-c2ccc(OCC)cc2)[n+]([O-])c2ccccc21	.	.	.	.	.	.	/
CN1CCc2nc(SCC(=O)Nc3ccc(Cl)cc3)c(C#N)cc2C1	.	.	.	.	.	106	.
COc1cc2c(cc1OC)C(c1ccc(Br)cc1)CC(=O)N2 (stereo not drawn)	.	.	.	.	.	.	.
O=C1NC(=Nc2ccccc2)SC1(CO)CO	.	.	.	.	.	.	/
Nc1nc(=S)c2[nH]cnc2[nH]1	.	.	.	.	.	57.1	.
COCCNC(=O)/C(C#N)=C/c1cccc(/C=C(\C#N)C(=O)NCCOC)c1	.	.	.	.	.	50.4	.
CCN(Cc1ccccc1)C(=O)CCS(=O)(=O)c1ccc2c(c1)n(C)c(=O)c(=O)n2C	.	.	.	.	.	.	/
COc1cccc(-n2c(Cc3cc(=O)[nH]c(=O)[nH]3)nnc2SCC(=O)N2CCCCCC2)c1	.	.	.	.	.	.	.
CCN(CC)S(=O)(=O)c1ccc(C(=O)OCC(=O)NC2CCCC2)cc1	.	.	.	.	.	.	/
O=S(=O)(Nc1nnc(-c2ccccc2)s1)c1ccc(Cl)cc1	.	.	.	.	.	.	/
c1ccc(-c2sc3ccccc3c2-c2ccc(OCCN3CCCCC3)cc2)cc1	.	.	.	.	.	.	.
CC(C)(C)c1ccc(NS(=O)(=O)c2ccc(N)cc2)cc1	/	.	.	.	.	.	.
COCCNC(=O)/C(C#N)=C/c1ccc(O)cc1	.	.	.	.	.	.	.
COc1ccc(C(C)=O)cc1COC(=O)CNC(=O)c1cc(C)cc(C)c1	.	.	.	.	.	52.9	.

Assay outcomes as filed in PubChem BioAssay.
